Screening results (PubChem)
FAS TE block: FAS thioesterase (human) inhibition; P49327; inhibition, % at 15 µM; recombinant FAS-TE, OMFH fluorogenic substrate, fluorescence endpoint; 0.67% of 360,000 active; AID 602261;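 active means compounds whose normalised, plate-corrected inhibition of enzyme fluorescence in the single-dose primary screen is 50% or more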;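 further: 0% = DMSO with enzyme and 100% = substrate without enzyme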
H9c2 protect: protects H9c2 cardiomyocytes from peroxide injury | protection from H2O2 cell death, % at 20 µM | H2O2 injury protection, ATPLite, 2 h | 0.63% of 360,000 active;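 active means compounds giving at least 50% protection of heart cells from peroxide-induced death in the single-dose screen, raw or plate-pattern-corrected value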;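 further: 0% = DMSO wells with peroxide and 100% = DMSO wells without peroxide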
PLC-beta3 inh: inhibitors of human phospholipase C beta3. Q01970. Purified PLC-beta3, fluorogenic substrate, fluorescence. inhibition, % at 12.2 µM. 0.18% of 370,000 active. AID 720704; in the data active means inhibition above about 11%;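 further: 0% = median of compound wells on plate and 100% = full blocker control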
PLCg1 inh: inhibitors of human phospholipase C gamma1; P19174; purified PLC-gamma1, fluorogenic substrate, fluorescence; inhibition, % at 12.2 µM; 0.84% of 370,000 active; in the data active means inhibition above about 9.5%
Target sequence (P19174 whole entry, looked up): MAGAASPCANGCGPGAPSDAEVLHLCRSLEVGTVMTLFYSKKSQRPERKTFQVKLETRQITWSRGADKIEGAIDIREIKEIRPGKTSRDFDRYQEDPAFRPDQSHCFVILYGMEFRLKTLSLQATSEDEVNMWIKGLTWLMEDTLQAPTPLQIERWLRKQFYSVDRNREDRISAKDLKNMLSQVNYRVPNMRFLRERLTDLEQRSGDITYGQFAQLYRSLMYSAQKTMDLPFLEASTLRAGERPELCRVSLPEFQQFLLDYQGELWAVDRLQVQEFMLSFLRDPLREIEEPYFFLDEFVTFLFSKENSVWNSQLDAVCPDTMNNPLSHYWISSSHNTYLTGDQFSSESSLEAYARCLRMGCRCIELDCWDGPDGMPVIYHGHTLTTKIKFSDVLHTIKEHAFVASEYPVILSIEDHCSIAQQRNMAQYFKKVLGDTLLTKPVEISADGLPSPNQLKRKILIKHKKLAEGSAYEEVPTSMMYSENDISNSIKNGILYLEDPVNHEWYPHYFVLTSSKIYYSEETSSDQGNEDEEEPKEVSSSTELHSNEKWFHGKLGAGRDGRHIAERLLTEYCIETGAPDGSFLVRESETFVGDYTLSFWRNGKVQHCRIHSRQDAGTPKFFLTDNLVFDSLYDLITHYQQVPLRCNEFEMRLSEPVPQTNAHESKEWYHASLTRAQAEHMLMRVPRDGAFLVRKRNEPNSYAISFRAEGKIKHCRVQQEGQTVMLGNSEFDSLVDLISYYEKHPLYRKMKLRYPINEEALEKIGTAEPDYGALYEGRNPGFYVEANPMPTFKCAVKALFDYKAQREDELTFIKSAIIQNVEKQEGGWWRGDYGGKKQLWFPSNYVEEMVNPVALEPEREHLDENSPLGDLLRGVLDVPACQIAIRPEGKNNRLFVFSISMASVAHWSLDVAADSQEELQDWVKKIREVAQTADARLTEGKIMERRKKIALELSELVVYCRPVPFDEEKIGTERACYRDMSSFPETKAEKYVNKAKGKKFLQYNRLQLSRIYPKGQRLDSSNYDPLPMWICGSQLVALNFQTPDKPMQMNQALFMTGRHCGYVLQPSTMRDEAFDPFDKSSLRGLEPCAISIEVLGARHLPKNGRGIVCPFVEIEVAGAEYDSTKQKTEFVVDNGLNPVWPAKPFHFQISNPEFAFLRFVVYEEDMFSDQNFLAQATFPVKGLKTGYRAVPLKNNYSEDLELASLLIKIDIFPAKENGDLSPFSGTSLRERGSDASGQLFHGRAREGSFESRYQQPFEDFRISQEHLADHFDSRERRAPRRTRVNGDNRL
FAS-TE inh conf: FAS thioesterase (human) inhibition, confirmation; shares compounds with FAS TE block; recombinant FAS-TE, OMFH fluorogenic substrate, fluorescence; inhibition, % at 15 µM; 45% of 2,300 active; AID 624325;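 active means compounds inhibiting the enzyme by at least 50% at 15 µM in any one of the replicates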;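 further: 0% = enzyme with DMSO only and 100% = wells lacking enzyme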
* marks the source's active call; other numbers are inactive results. Sampled rows, rich in hits. Any-hit rate of the full collection: about 2.2%.

Results for CCn1nnnc1SCC(=O)N1CCc2ccccc21 ?
FAS TE block: -12.6; H9c2 protect: 0.2; PLC-beta3 inh: 5.9; PLCg1 inh: 3.7

Results for Cc1[nH]n(-c2ccc([N+](=O)[O-])cc2)c(=O)c1C=NCC1CCCO1 (stereo unspecified) ?
FAS TE block: 5.1; H9c2 protect: -4.0; PLC-beta3 inh: 2.2; PLCg1 inh: 0.2

Results for Cc1ccc(NC(=O)CN2C(=O)CCSc3ccccc32)c(C)c1 ?
PLC-beta3 inh: 0.9; PLCg1 inh: 0.2

What do the screens show for `CC(C)C(NC(=O)C12CC3CC(CC(C3)C1)C2)C(=O)N/N=C/C1=C(N2CCOCC2)C(=C\c2ccc([N+](=O)[O-])cc2)/CC1` (stereo unspecified)?
FAS TE block: 78.7*; H9c2 protect: 2.5; PLC-beta3 inh: -3.3; PLCg1 inh: 3.0; FAS-TE inh conf: 7.2

Results for Cc1cc2c(c(=O)n1Cc1cccnc1)C(Cc1ccccc1)C(C#N)=C(N)O2 (stereo unspecified) ?
FAS TE block: 53.2*; H9c2 protect: -5.4; PLC-beta3 inh: -12.8; PLCg1 inh: -12.2; FAS-TE inh conf: 32.3

How did CC(=O)n1cc([C@@H]2C=C(C(=O)N3CCN(C)CC3)O[C@H](OCc3ccc(CO)cc3)C2)c2ccccc21 do in these assays?
FAS TE block: -11.2; H9c2 protect: 5.0; PLC-beta3 inh: -12.6; PLCg1 inh: -11.4

What do the screens show for `CC1(C)CC(=O)C=C(c2ccc(OC(F)(F)F)cc2)C1`?
FAS TE block: 10.1; H9c2 protect: -15.8; PLC-beta3 inh: 1.5; PLCg1 inh: -4.0

How did Cn1nc(SCC(=O)O)sc1=S do in these assays?
FAS TE block: -6.4; H9c2 protect: 0.5; PLC-beta3 inh: -1.0; PLCg1 inh: -0.1

Results for CCOc1ccc2nc(Cl)c(C3CC(c4ccco4)=NN3S(=O)(=O)c3ccccc3)cc2c1 (stereo unspecified) ?
FAS TE block: 52.9*; H9c2 protect: -2.4; PLC-beta3 inh: -91.3; PLCg1 inh: -77.8; FAS-TE inh conf: 24.2

How did COc1ccc2c(c1)c(CC(=O)Nc1ccccc1OC)c(C)n2C(=O)c1ccc(Cl)cc1 do in these assays?
FAS TE block: 51.6*; H9c2 protect: -0.9; PLC-beta3 inh: 1.2; PLCg1 inh: 3.2; FAS-TE inh conf: 12.2

What do the screens show for `COC(=O)c1ccc(S(=O)(=O)N2CCN(C(c3ccccc3)c3ccccc3)CC2)n1C`?
FAS TE block: 54.6*; H9c2 protect: -3.2; PLC-beta3 inh: -7.3; PLCg1 inh: 0.6; FAS-TE inh conf: 6.6

How did O=C(COn1nnc2ccc(S(=O)(=O)N3CCOCC3)cc21)NCc1cccc(Cl)c1 do in these assays?
FAS TE block: -8.9; H9c2 protect: 2.8; PLC-beta3 inh: 0.6; PLCg1 inh: -0.5

How did O=C(O)c1cc(-c2ccc(/C=N/NC(=S)Nc3ccccc3)o2)ccc1Cl do in these assays?
FAS TE block: 50.2*; H9c2 protect: 0.4; PLC-beta3 inh: -96.3; PLCg1 inh: -88.5; FAS-TE inh conf: 54.8*

Results for CCc1nc2oc3ccccc3c(=O)c2c(=O)n1Cc1ccccc1 ?
FAS TE block: -3.4; H9c2 protect: 5.2; PLC-beta3 inh: 0.1; PLCg1 inh: 2.9

What do the screens show for `Cc1ccc(S(=O)(=O)NCC2COc3ccccc3O2)cc1` (stereo unspecified)?
FAS TE block: 2.7; H9c2 protect: -7.0; PLC-beta3 inh: -1.8; PLCg1 inh: 4.3

Results for O=C1c2cccc3c(N4CCOCC4)c([N+](=O)[O-])cc(c23)C(=O)N1c1cccc2ccccc12 ?
FAS TE block: 76.8*; H9c2 protect: -5.0; PLC-beta3 inh: -0.6; PLCg1 inh: -4.5; FAS-TE inh conf: 25.1

What do the screens show for `Cc1cccc(NC(=O)CSc2nc3c(oc4ccccc43)c(=O)n2-c2ccccc2)c1`?
FAS TE block: 57.2*; H9c2 protect: -1.0; PLC-beta3 inh: -3.4; PLCg1 inh: 1.7; FAS-TE inh conf: 34.7*

Results for Cc1ccc(C(=O)CN(CCCC(N)=O)S(=O)(=O)c2ccc([N+](=O)[O-])cc2)cc1 ?
FAS TE block: 68.0*; H9c2 protect: -2.7; PLC-beta3 inh: 1.3; PLCg1 inh: 0.5; FAS-TE inh conf: 52.1*

What do the screens show for `COc1ccc(CN2C(=O)N3Cc4ccc(C)cc4C3CS2(=O)=O)cc1` (stereo unspecified)?
PLC-beta3 inh: 1.2; PLCg1 inh: 0.1

What do the screens show for `COC(=O)[C@]12C[C@H](CC(=O)NCc3cccs3)C(=O)N(Cc3ccccc3)C1=C[C@H](C(C)C)O[C@@H]2C1CC1`?
PLC-beta3 inh: 5.4; PLCg1 inh: 4.8

Results for O=C(NC(=S)Nc1ccccc1)c1cc([N+](=O)[O-])ccc1N1CCOCC1 ?
FAS TE block: 57.7*; H9c2 protect: -0.6; PLC-beta3 inh: -2.6; PLCg1 inh: -4.0; FAS-TE inh conf: 51.0*

Results for CCOC(=O)CCCCCC(=O)Nc1ccc2c(c1)CC(=O)N([C@@H](C)CO)C[C@@H](C)[C@@H](CN(C)C(=O)Nc1ccc(C(F)(F)F)cc1)O2 ?
FAS TE block: -0.6; H9c2 protect: 6.8; PLC-beta3 inh: 0.3; PLCg1 inh: -0.7

How did O=C(Nn1c(C2CCCCC2)nc2ccccc2c1=O)c1ccc(Cl)c([N+](=O)[O-])c1 do in these assays?
FAS TE block: 57.3*; H9c2 protect: -15.5; PLC-beta3 inh: 0.3; PLCg1 inh: -1.1; FAS-TE inh conf: 60.2*

How did CCCCOc1ccc(C(=O)N/C(=C\c2ccc([N+](=O)[O-])cc2)C(=O)OCc2ccco2)cc1 do in these assays?
FAS TE block: 59.8*; H9c2 protect: -9.5; PLC-beta3 inh: 2.0; PLCg1 inh: 3.1; FAS-TE inh conf: 39.8

What do the screens show for `CC(c1nnc(SCC(=O)N2CCc3ccccc32)n1-c1ccc(Cl)cc1)N(C)C` (stereo unspecified)?
FAS TE block: -5.5; H9c2 protect: 10.4; PLC-beta3 inh: 1.4; PLCg1 inh: 4.3

Results for CC(C)N1Cc2nnn(Cc3ccccc3)c2-c2cc(F)ccc2S1(=O)=O ?
PLC-beta3 inh: 1.6; PLCg1 inh: 0.9

How did Cc1cccc(C(=O)Oc2ccccc2/C=N/NC(=O)c2ccc(NC(=O)C(C)(C)C)cc2)c1 do in these assays?
FAS TE block: 66.3*; H9c2 protect: -0.8; PLC-beta3 inh: -8.2; PLCg1 inh: -2.3; FAS-TE inh conf: 18.1

What do the screens show for `COc1cc(/C=N/NC(=O)c2ccc3ccccc3c2)ccc1Oc1ccc([N+](=O)[O-])cn1`?
FAS TE block: 51.5*; H9c2 protect: -2.0; PLC-beta3 inh: 2.0; PLCg1 inh: 4.0; FAS-TE inh conf: 12.0

What do the screens show for `CCCc1c(C(=O)N/N=C(\C)c2ccc(CC(C)C)cc2)nnn1-c1nonc1N`?
FAS TE block: -2.4; H9c2 protect: -0.4; PLC-beta3 inh: 3.6; PLCg1 inh: 1.6

How did Oc1ccc(CNc2ccccc2Br)c2cccnc12 do in these assays?
PLC-beta3 inh: -4.3; PLCg1 inh: -3.6

What do the screens show for `O=C(CSc1nc2nc3c(cc2c(=O)n1-c1ccccc1)CCCC3)Nc1cccc2ccccc12`?
FAS TE block: 62.9*; H9c2 protect: -4.5; PLC-beta3 inh: 0.5; PLCg1 inh: -3.8; FAS-TE inh conf: 17.1

What do the screens show for `CCNC1=C(Cl)C(=O)c2ccccc2C1=O`?
FAS TE block: -1.6; H9c2 protect: -20.9; PLC-beta3 inh: 4.4; PLCg1 inh: 5.3
